Assay results published in PubChem BioAssay.
The list shows a part of the results. Active and inactive are the calls of the source.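 Rule for the calls, unless noted: active = fluorescence ratio falls more than 5 SD below the full-stimulation control mean, in both duplicate runs; inactive = the rest.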

What was measured:
[1] = biological target: Short transient receptor potential channel 4 (Mus musculus) (UniProt Q9QUQ5); experiment: mouse TRPC4 membrane potential modulation by TRPC6 hits, confirmation, selectivity assay for TRPC6 inhibitor project, cell-based, second specificity screen, HEK293 TRPC4/mu-opioid (AID 2776;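 active = compounds whose fluorescence signal differed from control wells by over 3 SD, either direction, in both duplicate plates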); details: HEK293 TRPC4/MOR, membrane potential dye fluorescence, at 10 µM, channel activated by saturating DAMGO dose; hits give high values
Chain of Short transient receptor potential channel 4 (Mus musculus) (Q9QUQ5 whole entry, looked up): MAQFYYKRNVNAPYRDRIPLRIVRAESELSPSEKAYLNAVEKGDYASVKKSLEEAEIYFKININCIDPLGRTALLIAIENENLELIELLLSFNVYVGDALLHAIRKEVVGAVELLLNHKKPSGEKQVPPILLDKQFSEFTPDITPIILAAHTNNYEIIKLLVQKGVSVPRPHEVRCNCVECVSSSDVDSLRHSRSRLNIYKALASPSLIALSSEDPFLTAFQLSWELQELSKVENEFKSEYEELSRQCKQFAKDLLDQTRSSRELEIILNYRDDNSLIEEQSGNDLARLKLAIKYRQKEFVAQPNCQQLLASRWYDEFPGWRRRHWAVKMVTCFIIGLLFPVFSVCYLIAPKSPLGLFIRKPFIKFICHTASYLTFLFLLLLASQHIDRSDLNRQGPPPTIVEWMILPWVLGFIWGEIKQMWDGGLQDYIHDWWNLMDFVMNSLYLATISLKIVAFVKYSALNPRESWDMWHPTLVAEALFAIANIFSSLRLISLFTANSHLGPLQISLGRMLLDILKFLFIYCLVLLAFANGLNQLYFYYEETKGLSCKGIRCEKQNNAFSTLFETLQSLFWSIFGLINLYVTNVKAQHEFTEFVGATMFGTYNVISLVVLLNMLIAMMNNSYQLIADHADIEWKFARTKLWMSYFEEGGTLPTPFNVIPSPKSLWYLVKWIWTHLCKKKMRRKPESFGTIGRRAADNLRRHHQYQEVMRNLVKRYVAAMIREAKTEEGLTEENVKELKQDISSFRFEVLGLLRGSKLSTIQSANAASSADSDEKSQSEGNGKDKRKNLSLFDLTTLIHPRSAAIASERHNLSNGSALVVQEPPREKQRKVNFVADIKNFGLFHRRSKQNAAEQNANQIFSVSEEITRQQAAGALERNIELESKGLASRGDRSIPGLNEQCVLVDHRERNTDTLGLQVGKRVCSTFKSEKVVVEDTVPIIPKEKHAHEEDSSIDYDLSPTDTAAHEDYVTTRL

[2] = tested on: transient receptor potential cation channel C4 (TRPC4), mouse; experiment: mouse TRPC4 modulation by TRPC6 hits, confirmation, selectivity assay for TRPC6 inhibitor project, cell-based, HEK293 TRPC4/mu-opioid, membrane potential dye (AID 2777;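 active = rise or fall in signal beyond 3 SD of buffer-only wells in both replicate plates, either sign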;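 note: integrated kinetic ratio of fluorescence range over baseline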); details: membrane potential fluorescence, at 10 µM
[3] = nonspecific membrane potential effects, parental HEK293, confirmation, counter-screen for TRPC6 inhibitor project, cell-based, second counter screen (AID 2779;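 active = membrane potential signal moving either way by over 3 SD of the maximum-effect control, in both duplicate plates, meaning non-specific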); details: parental HEK293 membrane potential dye fluorescence; at 10 µM; maximal acetylcholine challenge after compound addition
[4] = membrane potential modulation in parental HEK293, confirmation, counter-screen for TRPC6 inhibitor project, cell-based (AID 2780;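 active = membrane potential signal shifting up or down by more than 3 SD of buffer-only wells, on both duplicate plates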;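 for membrane potential signal change: plate controls were buffer EC0 wells for no effect and acetylcholine ECmax wells for full effect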); details: parental HEK293 membrane potential dye fluorescence; at 10 µM
[5] = biological target: Short transient receptor potential channel 6 (Mus musculus) (UniProt Q61143); experiment: mouse TRPC6 channel inhibitors, confirmation, HEK293 cells, membrane potential dye, duplicate (AID 488960); details: ACh-evoked depolarization, at 10 µM; hits give high values;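 for inhibition: integrated fluorescence ratio of peak minus minimum over baseline after agonist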
Chain of Short transient receptor potential channel 6 (Mus musculus) (Q61143 whole entry, looked up): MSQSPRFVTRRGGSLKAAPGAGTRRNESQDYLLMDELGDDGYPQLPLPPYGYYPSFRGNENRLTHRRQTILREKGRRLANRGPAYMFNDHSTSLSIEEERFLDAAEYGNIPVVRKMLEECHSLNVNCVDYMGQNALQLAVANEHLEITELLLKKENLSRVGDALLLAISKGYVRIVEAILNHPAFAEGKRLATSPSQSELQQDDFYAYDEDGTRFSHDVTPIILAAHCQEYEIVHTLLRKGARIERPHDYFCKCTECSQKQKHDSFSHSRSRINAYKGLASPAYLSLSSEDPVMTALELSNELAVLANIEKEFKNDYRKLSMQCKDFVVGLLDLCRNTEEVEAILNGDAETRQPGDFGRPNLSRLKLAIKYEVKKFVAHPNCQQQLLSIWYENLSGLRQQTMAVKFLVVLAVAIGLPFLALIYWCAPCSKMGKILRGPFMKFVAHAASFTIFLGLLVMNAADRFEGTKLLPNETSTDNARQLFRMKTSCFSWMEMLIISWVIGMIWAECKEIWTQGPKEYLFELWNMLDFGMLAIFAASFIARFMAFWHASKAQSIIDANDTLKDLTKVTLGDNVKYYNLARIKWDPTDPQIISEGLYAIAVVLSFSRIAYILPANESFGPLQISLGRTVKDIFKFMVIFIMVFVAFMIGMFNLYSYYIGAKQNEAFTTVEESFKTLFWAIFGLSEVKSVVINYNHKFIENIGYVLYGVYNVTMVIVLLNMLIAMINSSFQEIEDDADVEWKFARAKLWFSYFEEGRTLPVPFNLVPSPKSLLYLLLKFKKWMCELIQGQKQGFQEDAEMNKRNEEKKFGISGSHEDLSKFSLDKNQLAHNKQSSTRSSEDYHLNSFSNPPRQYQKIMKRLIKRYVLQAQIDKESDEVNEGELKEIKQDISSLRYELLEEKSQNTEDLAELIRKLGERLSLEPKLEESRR

[6] = biological target: Short transient receptor potential channel 6 (Mus musculus) (UniProt Q61143); experiment: mouse TRPC6 channel activators, confirmation, HEK293 cells, membrane potential dye, duplicate (AID 488961;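 active = ratio signal rise beyond 5 SD above unstimulated control wells' mean, seen in both duplicate runs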;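 for activation: plate controls were buffer EC0 wells for no effect and acetylcholine ECmax response for full effect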); details: HEK293-TRPC6 membrane potential dye fluorescence, FDSS, at 10 µM; hits give high values
[7] = parental HEK293 membrane potential modulation, confirmation, counter-screen for TRPC6 modulator project, cell-based (AID 488924;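 active = membrane potential signal moves up or down beyond 5 SD from buffer-only wells, on both duplicate plates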); details: parental HEK293, membrane potential dye fluorescence; at 10 µM
[8] = modulation of acetylcholine-evoked membrane potential, parental HEK293, confirmation, counter-screen for TRPC6 modulator project, cell-based, second counter-screen, membrane potential dye (AID 488926;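 active = membrane potential signal drops by more than 5 SD from the mean control signal, in both duplicate plates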;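 for inhibition: plate controls were acetylcholine ECmax control wells for no effect and buffer only wells for full effect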); details: parental HEK293, membrane potential dye fluorescence, at 10 µM, after compound, maximal acetylcholine stimulation; hits give high values
[9] = tested on: Transient receptor potential cation channel subfamily C member 4 (mouse); experiment: TRPC4 modulation by TRPC6 hit compounds, confirmation, selectivity assay for TRPC6 modulator project, cell-based, HEK293 TRPC4/mu-opioid, membrane potential dye, mouse (AID 488927;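 active = membrane potential signal moved up or down beyond 5 SD of buffer control wells, in both duplicate plates, actives on both sides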;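 for percent change from control (negative = decrease, positive = increase): plate controls were assay buffer wells for no effect and DAMGO maximal-effect wells for full effect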); details: membrane potential fluorescence, at 10 µM
[10] = tested on: TRPC4 (transient receptor potential cation channel C4), mouse; experiment: TRPC4 inhibition by TRPC6 hit compounds, confirmation, selectivity assay for TRPC6 modulator project, cell-based, second screen, HEK293 TRPC4/mu-opioid, membrane potential dye (AID 488928;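 active = drop in membrane potential signal beyond 5 SD of the control wells in both duplicate plates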;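 note: TRPC4 counter screen for TRPC6 hits run under conditions tuned for TRPC6 not TRPC4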); details: membrane potential dye fluorescence, at 10 µM, stimulated with maximal-effect DAMGO; hits give high values

CCCCCCCCCCOC(=O)C[N+](C)(C)CC1CCCCC1O (stereo unspecified)
active: activity change, negative = inhibition [2] 7.58% | membrane potential signal change [4] 2.25%
inactive: outcome [1] | outcome [3] | outcome [5] | outcome [6]

COc1ccccc1C1SCCN1C(=O)c1ccc([N+](=O)[O-])cc1 (stereo unspecified)
inactive: outcome [1] | outcome [2] | outcome [3] | outcome [4] | outcome [5] | outcome [6]

COc1ccccc1OCCNCC(O)COc1cccc2[nH]c3ccccc3c12 (stereo unspecified)
inactive: outcome [2] | outcome [3] | outcome [4] | outcome [6]
active: inhibition [1] 28% | inhibition [5] 61.1%

CCCCN(CCCC)CC(O)Cn1c2ccccc2c(=O)c2ccccc21 (stereo unspecified)
inactive: outcome [7] | outcome [8] | outcome [9]
active: inhibition [10] 85.5% | inhibition [5] 69%

CCOC(=O)N1CCC(NC(=O)CN2C(=O)COc3ccc(C(C)(C)C)cc32)CC1
inactive: outcome [1] | outcome [2] | outcome [3] | outcome [4] | outcome [5]

Cc1cc(Nc2ccc(N3CCOCC3)cc2)c2cccc(C)c2n1
inactive: outcome [5] | outcome [6]
active: inhibition [1] 59% | activity change, negative = inhibition [2] -24.1% | signal change vs control [3] 26.5% | membrane potential signal change [4] -362%

Cc1c(CCOC(=O)CC23CC4CC(CC(C)(C4)C2)C3)sc[n+]1Cc1ccc([N+](=O)[O-])cc1
inactive: outcome [8] | outcome [10] | outcome [5] | outcome [6]
active: membrane potential signal change [7] -103% | percent change from control (negative = decrease, positive = increase) [9] -29.5%

CC(NC(=S)Nc1ccc(OC(F)F)cc1)c1ccc(F)cc1 (stereo unspecified)
inactive: outcome [7] | outcome [8] | outcome [10] | outcome [5] | outcome [6]
active: percent change from control (negative = decrease, positive = increase) [9] -14.5%

COC(=O)c1c(NC(=O)c2ccc(S(=O)(=O)N3CCOCC3)cc2)sc2c1CCN(C(C)C)C2
inactive: outcome [8] | outcome [5] | outcome [6]
active: membrane potential signal change [7] -96% | percent change from control (negative = decrease, positive = increase) [9] -33% | inhibition [10] 37.5%

CCc1ccc(OCC(=O)N(Cc2ccccc2)C2CCS(=O)(=O)C2)cc1 (stereo unspecified)
inactive: outcome [7] | outcome [8] | outcome [10] | outcome [5] | outcome [6]
active: percent change from control (negative = decrease, positive = increase) [9] 8.5%

COc1cc(CNCCN(C)C)ccc1OCc1c(F)cccc1Cl
active: membrane potential signal change [7] 142% | percent change from control (negative = decrease, positive = increase) [9] 15.5% | inhibition [10] 49% | activation [6] 56%
inactive: outcome [8] | outcome [5]

COc1ccc(Br)cc1/C=N/n1c(C)nnc1C
inactive: outcome [7] | outcome [8] | outcome [10] | outcome [5]
active: percent change from control (negative = decrease, positive = increase) [9] 10%

CC(C)c1ccc(NC(=O)Cn2ncc3ccccc32)cc1
inactive: outcome [7] | outcome [8] | outcome [9] | outcome [10] | outcome [5] | outcome [6]

Cc1cc(C)c2nc3nc(C)cc(C)c3c(N)c2c1
active: inhibition [8] 76.5% | percent change from control (negative = decrease, positive = increase) [9] -31% | inhibition [10] 48%
inactive: outcome [7] | outcome [5] | outcome [6]

CC(=O)Nc1ccc(NC(=O)CN2CCCC(C)C2)c(Cl)c1 (stereo unspecified)
active: inhibition [5] 66%
inactive: outcome [7] | outcome [8] | outcome [9] | outcome [10]

CC(C)C(c1nnnn1CCc1ccccc1)N1CCN(C(=O)c2ccco2)CC1 (stereo unspecified)
inactive: outcome [10]
active: membrane potential signal change [7] 153% | inhibition [8] 85.5% | percent change from control (negative = decrease, positive = increase) [9] 27.5% | inhibition [5] 70%

COc1ccc(Cn2c(-c3ccc(Cl)cc3)c[n+]3ccccc23)cc1
active: membrane potential signal change [7] -296% | percent change from control (negative = decrease, positive = increase) [9] -51.5% | inhibition [10] 48% | inhibition [5] 50.5%
inactive: outcome [8] | outcome [6]

CCOc1nc(NCCN2CCOCC2)nc(Nc2ccc(C)cc2)n1
inactive: outcome [8] | outcome [10] | outcome [5]
active: membrane potential signal change [7] 98% | percent change from control (negative = decrease, positive = increase) [9] 15%

CSCCC(NC(=O)c1ccc(=O)n(C)n1)c1nc2ccccc2[nH]1 (stereo unspecified)
inactive: outcome [7] | outcome [8] | outcome [9] | outcome [10] | outcome [5] | outcome [6]

O=C1CN(C(=O)c2ccccc2F)C(c2ccc(F)cc2)c2cc(F)ccc2N1 (stereo unspecified)
active: membrane potential signal change [7] 106% | percent change from control (negative = decrease, positive = increase) [9] 26.5%
inactive: outcome [8] | outcome [10] | outcome [5] | outcome [6]

Cc1cccc(NC(=S)NCCN(C2CCCCC2)C2CCCC2)c1
active: membrane potential signal change [7] 129% | percent change from control (negative = decrease, positive = increase) [9] 24.5% | inhibition [10] 68.5% | inhibition [5] 44.5%
inactive: outcome [8]

Cc1ccc2c(c1)C1CN(C)CCC1N2C(=S)Nc1ccc(Cl)cc1Cl (stereo unspecified)
inactive: outcome [7] | outcome [8] | outcome [5] | outcome [6]
active: percent change from control (negative = decrease, positive = increase) [9] -10% | inhibition [10] 49.5%

O=C(c1ccc(-n2cnnn2)cc1)N1CCN(C(c2ccccc2)c2ccccc2)CC1
active: membrane potential signal change [7] 251% | inhibition [8] 71% | percent change from control (negative = decrease, positive = increase) [9] 18.5% | inhibition [5] 44.5%
inactive: outcome [10]

CN(C)c1ccc(/C=C2\NC(=S)N(Cc3ccccc3)C2=O)cc1
active: membrane potential signal change [7] 267% | percent change from control (negative = decrease, positive = increase) [9] 126%
inactive: outcome [8] | outcome [10] | outcome [5] | outcome [6]

COC(=O)c1ccccc1NC(=O)C1CCN(S(=O)(=O)c2cc(OC)ccc2OC)CC1
inactive: outcome [7] | outcome [8] | outcome [10] | outcome [5]
active: percent change from control (negative = decrease, positive = increase) [9] 13%
